Test [1] in a line: qHTS RealTime-Glo MT Cell Viability Assay in HEK293 cells - 8 hour (AID 1224887). Further: nearly all actives have a fitted effect of over 50% in size. Further: potency means the concentration at half of the fitted maximal effect. Put shortly: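 600 HEK293 cells per well, dispensed already mixed with RealTime-Glo MT reagents. Compound dosing came 5 h later. The same wells were read for luminescence at 0, 8, 16, 24, 32 and 40 h of exposure at 37 C.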
The nature of test [2]: A CellTox Green Cytotoxicity Assay to monitor cytotoxicity in HEK293 cells - 16 hour (AID 1224888). Further: nearly all actives have a fitted effect of over 35% in size. Further: potency means the concentration at half of the fitted maximal effect. Summed up: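 Dead-cell fluorescence measured kinetically: asymmetric cyanine dye, HEK293, 600 cells/well, 5 h settle, 23 nL cpd/DMSO, 37 C, reads 0–40 h every 8 h.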
Test [3] is described as follows: qHTS RealTime-Glo MT Cell Viability Assay in HepG2 cells - 0 hour (AID 1224889). Further: nearly all actives have a fitted effect of over 50% in size. Put shortly:
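qHTS, HepG2, 600 cells/well, RealTime-Glo (NanoLuc + prosubstrate) added with cells; 5 h preincubation; DMSO compound addition; 37 C; luminescence at 0/8/16/24/32/40 h.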

Test [4] in a line: A CellTox Green Cytotoxicity Assay to monitor cytotoxicity in HepG2 cells - 8 hour (AID 1224890). Further: nearly all actives have a fitted effect of over 45% in size. Further: potency means the concentration at half of the fitted maximal effect. Summed up: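 First, HepG2 cells (600/well) mixed with reagent were plated; second, after 5 h at 37 C they received compounds via pintool; third, fluorescence was measured at 0 h through 40 h at 8 h intervals.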
Test [5] in a line: qHTS assay to identify small molecule antagonists of the estrogen receptor alpha (ER-alpha) signaling pathway using the BG1 cell line in the presence of 0.1 nM 17-beta-estradiol - cell viability counter screen (AID 1259241). Further: nearly all actives have a fitted effect of over 40% in size. Further: potency means the concentration at half of the fitted maximal effect. Summed up: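 In this screen, hormone-deprived VM7Luc4E2 cells were seeded at 4,000 per well, dosed with compound and 0.1 nM estradiol final, and incubated 22 hr at 37C and 5% CO2; fluorogenic live-cell protease signal reported viability.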

Test [6] deals with Androgen receptor (Homo sapiens) (UniProt P10275). As to the kind of experiment: qHTS assay to identify small molecule antagonists of the androgen receptor (AR) signaling pathway using the MDA cell line in the presence of 0.5 nM R1881 (AID 1259243). Further: nearly all actives have a fitted effect of over 50% in size. Summed up: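 Antagonist mode quantitative HTS in MDA-kb2 MMTV-luciferase cells, agonist R1881 at 0.5 nM final, 16 hr exposure at 37C and 0% CO2, luminescent detection.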

The target of test [7] is Estrogen receptor (Homo sapiens) (UniProt P03372). In words: qHTS assay to identify small molecule antagonists of the estrogen receptor alpha (ER-alpha) signaling pathway using the BG1 cell line in the presence of 0.1 nM 17-beta-estradiol (AID 1259244). Further: nearly all actives have a fitted effect of over 50% in size. Put shortly: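 Reporter is a stably transfected luciferase under four estrogen responsive elements in VM7Luc4E2 cells expressing native full-length ER-alpha; inhibition of 0.1 nM (final) 17beta-estradiol-driven signal over 22 h is read by luminescence.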

Test [8] in a line: qHTS assay to identify small molecule HDAC inhibitors (AID 1259364). Further: potency means the concentration at half of the fitted maximal effect.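 Further: wild-type HCT-116 cells with endogenous class I/II HDAC activity; nearly all actives have a fitted effect of over 45% in size.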 Put shortly:
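Quantitative high-throughput format: overnight-seeded HCT-116 cells got compounds for 2 hr at 37C; HDAC-Glo I/II reagent added, 30 min RT, luminescence measured.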

Test [9] in a line: qHTS assay to identify small molecule HDAC inhibitors - cell viability counter screen (AID 1259365). Put shortly: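 Measured quantity is CellTiter-Glo luminescence from wild-type HCT-116 cells after compound incubation of 2hr at 37C, 5% CO2; reagent developed 30min at room temperature.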
The nature of test [10]: qHTS assay to identify small molecule agonists of the sonic hedgehog signaling (Shh) pathway - cell viability counter screen (AID 1259366). Further: nearly all actives have a fitted effect of over 50% in size. Further: potency means the concentration at half of the fitted maximal effect. Summed up:
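In quantitative high-throughput format, 3T3 Gli1-Luc cells were exposed to compounds for 24hr and multiplexed for viability using CellTiter-Fluor, incubated 1hr at 37C before the fluorescence read.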

The nature of test [11]: qHTS assay to identify small molecule antagonists of the sonic hedgehog signaling (Shh) pathway (AID 1259369; calls by dose curve; further: nearly all actives have a fitted effect of over 45% in size; further: potency means the concentration at half of the fitted maximal effect). Summed up: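 Stable Gli1-Luc reporter NIH/3T3 clone; quantitative HTS in stimulated mode with conditioned medium. Luminescence measured after 24hr compound treatment at 37 C.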
The target in test [12] is Estrogen receptor beta (Homo sapiens) (UniProt Q92731). As to the kind of experiment: qHTS assay to identify small molecule agonists of the estrogen receptor beta (ER-beta) signaling pathway (AID 1259377; active means well fitted activation curve with a large enough effect in the signal ratio in the repeat runs, not every such curve was filed as active; the % refers to the signal ratio). Summed up:
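Reporter cells (HEK293T, ER-beta-UAS-bla) receive compounds or DMSO after a 6 hr pre-incubation. They then incubate 16 hr at 37C/5% CO2, and fluorescence from LiveBLAzer B/G substrate is measured after 2 hours at room temperature.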

Test [13] is described as follows: qHTS assay to identify small molecule agonists of the estrogen receptor beta (ER-beta) signaling pathway - cell viability counter screen (AID 1259380). Further: nearly all actives have a fitted effect of over 30% in size. Further: potency means the concentration at half of the fitted maximal effect. Put shortly:
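Steps: plate ER-beta-UAS-bla HEK293T cells, rest 6 hr; add compounds in DMSO; incubate 16 hr at 37C, 5% CO2; add FRET substrate 2 hr; add CellTiter-Glo, wait 30 min at room temperature; read luminescence.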

Test [14] can be described thus: qHTS assay to identify small molecule antagonists of the androgen receptor (AR) signaling pathway using the MDA cell line in the presence of 0.5 nM R1881 - cell viability counter screen (AID 1259242). Further: nearly all actives have a fitted effect of over 45% in size. Further: potency means the concentration at half of the fitted maximal effect. Put shortly: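 qHTS format. MDA-kb2 (MMTV-luc, AR/GR responsive) + cpd + 0.5 nM R1881 final, 16 hr 37C/0% CO2 → CellTiter-Fluor 30 min → fluorescence intensity.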
A short description of test [15]: qHTS assay to identify small molecule antagonists of the sonic hedgehog signaling (Shh) pathway - cell viability counter screen (AID 1259367). Further: nearly all actives have a fitted effect of over 55% in size. Further: potency means the concentration at half of the fitted maximal effect. Put shortly:
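CellTiter-Fluor signal in conditioned medium-stimulated 3T3 Gli1-Luc cells, 23 hr compound exposure, 37C.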

Test [16] can be described thus: qHTS assay to identify small molecule agonists of the sonic hedgehog signaling (Shh) pathway (AID 1259368; calls by dose curve;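 further: NIH/3T3-derived 3T3Gli1-Luc cells carrying a stable Gli1-driven firefly luciferase reporter; series mostly up to about 92 µM; nearly all actives have a fitted effect of over 15% in size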). Summed up:
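Quantitative high-throughput format using a Gli1-driven firefly luciferase reporter line derived from NIH/3T3 cells. After a 24 hr compound treatment at 37 C and 5% CO2, luminescence reported Gli1 response element activity.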

Test [17] can be described thus: qHTS assay to identify small molecule agonists of the androgen receptor (AR) signaling pathway in the presence of an antagonist - cell viability counter screen (AID 1259379). Further: nearly all actives have a fitted effect of over 25% in size. Further: potency means the concentration at half of the fitted maximal effect. Put shortly:
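Nilutamide-containing (3.0uM final) MDA-kb2 cultures, 3,000 cells/well, were treated with compounds across 15 concentrations. After 16 hr at 37C with no CO2, cell viability was determined by CellTiter-Fluor fluorescence in the luciferase assay wells.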

In test [18] the target is Androgen receptor (Homo sapiens) (UniProt P10275). As to the kind of experiment: qHTS assay to identify small molecule agonists of the androgen receptor (AR) signaling pathway in the presence of an antagonist (AID 1259381; calls by dose curve; further: nearly all actives have a fitted effect of over 15% in size). Summed up: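 Reporter-gene luminescence from MDA-kb2 cells exposed 16hr at 37C (0% CO2) to 15-point compound titrations with 3.0uM final nilutamide as AR antagonist.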

For test [19], the target named is Estrogen receptor beta (Homo sapiens) (UniProt Q92731). As to the kind of experiment: qHTS assay to identify small molecule antagonists of the estrogen receptor beta (ER-beta) signaling pathway (AID 1259378; active means well fitted inhibition curve with a large enough effect in the signal ratio in the repeat runs, not every such curve was filed as active; the % refers to the signal ratio). Summed up: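 Antagonist mode: compounds added to beta-lactamase reporter HEK293T ER-beta-UAS cells stimulated with E2 (1nM final), 16 hr at 37C. LiveBLAzer B/G FRET substrate, 2 hours room temperature, fluorescence read-out.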

A number with no mark means an inactive call. Inconclusive results are not listed. Active and inactive are the calls of the source. Unless noted, the call rests on the fitted dose curve; in most records, active means well fitted curve in the direction sought with a large enough effect in the repeat runs; inconclusive means weak or mixed curves; inactive means no such curve, though single readings can be large; an effect the other way counts as inactive or inconclusive.

Estrogen receptor beta (Homo sapiens), sequence (Q92731 whole entry, looked up): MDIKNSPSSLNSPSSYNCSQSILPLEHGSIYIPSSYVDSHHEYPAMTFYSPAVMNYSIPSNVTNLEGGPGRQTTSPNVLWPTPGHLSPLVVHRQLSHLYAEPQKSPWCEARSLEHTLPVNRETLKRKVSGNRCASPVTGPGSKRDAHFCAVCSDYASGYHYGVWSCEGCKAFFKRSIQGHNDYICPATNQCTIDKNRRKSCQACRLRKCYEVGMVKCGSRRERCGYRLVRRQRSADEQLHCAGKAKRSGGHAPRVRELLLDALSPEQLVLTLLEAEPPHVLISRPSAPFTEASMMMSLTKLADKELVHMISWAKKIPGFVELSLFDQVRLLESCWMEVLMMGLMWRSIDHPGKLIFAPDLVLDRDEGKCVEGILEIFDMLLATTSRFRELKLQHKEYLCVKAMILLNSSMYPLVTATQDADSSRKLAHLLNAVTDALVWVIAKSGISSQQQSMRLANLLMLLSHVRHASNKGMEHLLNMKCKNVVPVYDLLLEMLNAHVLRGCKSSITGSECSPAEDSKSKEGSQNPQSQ
Androgen receptor (Homo sapiens), sequence (P10275 whole entry, looked up): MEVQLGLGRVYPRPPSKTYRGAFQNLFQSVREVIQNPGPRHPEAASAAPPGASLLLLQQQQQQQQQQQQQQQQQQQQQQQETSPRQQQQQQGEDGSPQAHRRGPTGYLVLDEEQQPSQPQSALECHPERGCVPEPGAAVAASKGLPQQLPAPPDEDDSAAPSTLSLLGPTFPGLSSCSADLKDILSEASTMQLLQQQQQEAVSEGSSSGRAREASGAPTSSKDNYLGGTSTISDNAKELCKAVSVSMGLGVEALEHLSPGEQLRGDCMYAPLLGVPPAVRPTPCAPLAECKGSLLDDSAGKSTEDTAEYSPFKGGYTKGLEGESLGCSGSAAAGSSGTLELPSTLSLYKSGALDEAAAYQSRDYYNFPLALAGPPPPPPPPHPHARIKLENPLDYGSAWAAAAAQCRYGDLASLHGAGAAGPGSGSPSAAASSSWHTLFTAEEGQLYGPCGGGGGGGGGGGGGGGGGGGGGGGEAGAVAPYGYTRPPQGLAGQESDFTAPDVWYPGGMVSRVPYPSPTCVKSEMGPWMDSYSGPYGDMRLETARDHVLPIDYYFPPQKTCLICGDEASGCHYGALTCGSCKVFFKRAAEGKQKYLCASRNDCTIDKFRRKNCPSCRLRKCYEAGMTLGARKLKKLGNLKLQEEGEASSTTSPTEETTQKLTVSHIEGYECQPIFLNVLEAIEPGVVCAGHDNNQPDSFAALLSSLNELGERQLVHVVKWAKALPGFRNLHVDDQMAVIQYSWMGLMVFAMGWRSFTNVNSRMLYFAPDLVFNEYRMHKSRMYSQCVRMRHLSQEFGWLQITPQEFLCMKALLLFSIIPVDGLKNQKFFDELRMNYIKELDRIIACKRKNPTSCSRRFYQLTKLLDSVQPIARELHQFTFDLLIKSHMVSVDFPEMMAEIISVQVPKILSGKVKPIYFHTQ
Estrogen receptor (Homo sapiens), sequence (P03372 whole entry, looked up): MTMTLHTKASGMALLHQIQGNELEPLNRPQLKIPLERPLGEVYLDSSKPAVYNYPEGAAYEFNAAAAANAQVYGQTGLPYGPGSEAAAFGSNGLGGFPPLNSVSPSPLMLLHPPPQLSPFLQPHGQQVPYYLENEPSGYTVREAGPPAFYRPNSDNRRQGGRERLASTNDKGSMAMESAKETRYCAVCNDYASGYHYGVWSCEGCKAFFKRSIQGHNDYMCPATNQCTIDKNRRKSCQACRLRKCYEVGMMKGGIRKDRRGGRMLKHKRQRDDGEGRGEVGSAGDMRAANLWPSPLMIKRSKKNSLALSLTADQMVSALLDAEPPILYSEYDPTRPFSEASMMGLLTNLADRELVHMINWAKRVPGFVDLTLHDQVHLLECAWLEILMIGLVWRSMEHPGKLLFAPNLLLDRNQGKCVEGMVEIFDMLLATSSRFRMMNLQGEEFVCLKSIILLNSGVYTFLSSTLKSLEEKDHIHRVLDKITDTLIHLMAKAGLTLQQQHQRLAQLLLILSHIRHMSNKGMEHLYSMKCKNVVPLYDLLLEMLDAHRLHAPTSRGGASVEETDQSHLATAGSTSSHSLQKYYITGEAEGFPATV

For the molecule `CC(=O)Nc1ccc(N=Nc2cc(C)ccc2O)cc1`, the Potency entry in [1], in test [2], in test [3], in test [4], in [5] and in test [6] was “inactive” in each case. The Potency result in [7], in test [9], in test [10] and in test [13] was “inactive” throughout. Besides, the Potency was 2.73 µM (active) in test [8] and 15.4 µM (active) in test [11]. Besides, the outcome in [12] was inactive.

As for `CC(=O)CC(N)=O`, the Potency entry in test [1], in test [2], in [3], in test [4], in test [5] and in [14] was “inactive” throughout. Moreover, the Potency entry in [7], in test [8], in test [9], in [10], in test [15] and in test [16] was “inactive” throughout. In addition, the Potency entry in [11] and in test [17] was “inactive” each time.

On to `CCN(CC)c1ccc2c(c1)Oc1cc(N(CC)CC)ccc1C21OC(=O)c2ccccc21`, for which the Potency entry in test [1], in [3], in test [8], in [16] and in test [18] was “inactive” each time. Further, the Potency in test [2] is 21.3 µM (active); in test [4], 23.9 µM (active); in test [5] it was 5.96 µM (active); in [14], 10.6 µM (active); in [10] it was 3.76 µM (active); in test [15], 3.35 µM (active). Also, the Potency in [17] was 7.5 µM (active); in test [13], 10.6 µM (active).

`CC(c1cc(C(C)(C)C)cc(C(C)(C)C)c1O)c1cc(C(C)(C)C)cc(C(C)(C)C)c1O`: the Potency result in [1], in test [2], in test [3], in test [4], in [5] and in test [14] was “inactive” each time. In addition, the Potency entry in test [8], in test [9], in test [10], in [15], in test [16] and in test [11] was “inactive” in each case. The Potency result in test [19], in test [17] and in test [13] was “inactive” throughout. In addition, the molecule was called inactive in test [12].

For the molecule `CN(C)CCOc1ccc(/C(=C(/CCCl)c2ccccc2)c2ccccc2)cc1`, the Potency in test [1] is 40.9 µM (active); in [2], 45.8 µM (active); in test [4], 36.4 µM (active); in [10], 51 µM (active); in test [11], 36.1 µM (active); in test [13], 40.5 µM (active). The Potency result in [3], in test [5], in test [8], in [9], in [16] and in test [18] was “inactive” in each case.

For the molecule `C=Cc1ccc(O)c(OC)c1`, the Potency result in test [1], in [2], in test [3], in test [4], in test [5] and in test [14] was “inactive” throughout. Besides, the Potency entry in [8], in test [16], in test [19] and in test [17] was “inactive” each time. Moreover, the Potency is 54.5 µM (active) in test [10], 27.3 µM (active) in test [15] and 13.7 µM (active) in [11].

As for `CCCCCCCCc1ccc(Nc2ccc(CCCCCCCC)cc2)cc1`, the Potency entry in [1], in test [2], in [3], in test [4], in [14] and in [6] was “inactive” throughout. The Potency entry in test [7], in [8], in test [9], in [10], in [15] and in test [16] was “inactive” each time. Also, the Potency result in test [11], in [19], in test [17], in [13] and in [18] was “inactive” throughout. For the same molecule, in test [12], the outcome was inactive.

Turning to `CC1(C)[C@H]2CC[C@]1(C)C(=O)C2`, the Potency result in [1], in test [2], in test [3], in test [4], in test [5] and in [14] was “inactive” throughout. In addition, the Potency result in [7], in [8], in test [9], in test [15], in test [16] and in test [19] was “inactive” throughout. Also, in test [13], the Potency result was “inactive”.

(Values after PubChem BioAssay (Tox21).)
